{"source": "PubChem BioAssay (NCATS)", "key": {"[1]": {"target": "Hexokinase-4 (Homo sapiens) + Glucokinase regulatory protein (Homo sapiens) (UniProt P35557+Q14397)", "sequence (P35557 whole entry, looked up)": "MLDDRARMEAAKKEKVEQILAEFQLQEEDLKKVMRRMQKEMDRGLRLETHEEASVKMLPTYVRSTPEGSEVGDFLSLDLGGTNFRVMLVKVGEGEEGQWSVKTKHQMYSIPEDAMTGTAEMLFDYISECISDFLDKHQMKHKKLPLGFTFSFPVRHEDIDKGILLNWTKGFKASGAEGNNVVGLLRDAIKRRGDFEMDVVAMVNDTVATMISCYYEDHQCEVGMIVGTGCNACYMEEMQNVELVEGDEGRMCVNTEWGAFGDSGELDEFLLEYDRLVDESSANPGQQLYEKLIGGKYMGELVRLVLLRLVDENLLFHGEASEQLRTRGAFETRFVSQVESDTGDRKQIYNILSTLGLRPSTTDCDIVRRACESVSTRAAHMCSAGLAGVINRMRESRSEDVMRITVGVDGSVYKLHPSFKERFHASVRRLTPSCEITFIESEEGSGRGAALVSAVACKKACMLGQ", "sequence (Q14397 whole entry, looked up)": "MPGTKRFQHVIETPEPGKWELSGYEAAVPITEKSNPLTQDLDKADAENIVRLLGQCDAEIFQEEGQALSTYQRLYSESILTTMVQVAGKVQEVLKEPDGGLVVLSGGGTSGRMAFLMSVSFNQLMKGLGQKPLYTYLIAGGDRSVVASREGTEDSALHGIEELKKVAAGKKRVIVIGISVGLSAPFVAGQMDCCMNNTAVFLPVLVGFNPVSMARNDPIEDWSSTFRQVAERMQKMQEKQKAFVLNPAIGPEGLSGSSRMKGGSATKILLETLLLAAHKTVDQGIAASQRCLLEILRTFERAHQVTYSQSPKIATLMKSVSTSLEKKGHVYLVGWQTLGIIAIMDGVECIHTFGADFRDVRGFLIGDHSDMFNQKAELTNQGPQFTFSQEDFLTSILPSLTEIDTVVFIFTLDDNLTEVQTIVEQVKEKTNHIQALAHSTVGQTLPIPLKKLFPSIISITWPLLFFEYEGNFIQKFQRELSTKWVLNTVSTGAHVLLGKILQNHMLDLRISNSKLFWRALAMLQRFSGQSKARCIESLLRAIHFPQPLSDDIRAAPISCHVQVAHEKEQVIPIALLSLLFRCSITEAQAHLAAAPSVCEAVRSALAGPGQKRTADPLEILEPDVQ", "test": "qHTS assay for inhibitors of recombinant human GCK-GKRP interaction: HTRF assay (AID 743207);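 note: 0% = DMSO with GCK present and -100% = DMSO wells lacking GCK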", "conditions": "recombinant GCK-GKRP HTRF binding, 60 min; series mostly up to 57.5 µM", "how_it_was_run": "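Titration screening format: recombinant GST-GCK and FLAG-GKRP at 5 nM, S6P at 2 uM, labelled anti-tag antibodies, 60 min at RT, dual-wavelength HTRF readout.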"}, "[2]": {"test": "qHTS Assay for Identifying Gametocytocidal Compounds (AID 743244);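 note: % is set by controls: 0 for no effect and ±100 for the full control effect; actives lower the fluorescent signal which means gametocytes are killed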", "conditions": "P. falciparum 3D7 stage III-V gametocytes, alamarBlue, 72 h; max response: hits give low values", "how_it_was_run": "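Late gametocytes (III–V), P. falciparum 3D7; 72 h drug, then 24 h alamarBlue; resazurin reduction read by fluorescence.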"}}, "note": "Several values for one entry are separate records, joined by “and”; a condition that tells them apart may be missing. Equal values may be shown once. Values without a mark were called inactive. Results filed as inconclusive are left out. Activity calls are given as the source filed them. Calls come from the whole dose curve; as a rule, active = well fitted curve in the direction sought with a large enough effect; inconclusive = small, poorly fitted or top-dose-only effect, or another doubt; inactive = no such curve, though single readings can be large or run the other way."}
{"smiles": "c1ccc2sc(C3(N4CCCCC4)CCCCC3)cc2c1", "values": [{"measurement": "outcome", "setting": "[1]", "value": "inactive"}, {"measurement": "max response", "setting": "[2]", "value": 6.13, "unit": "%"}]}
{"smiles": "CCCN(CCC)C1CCc2ccc(O)cc2C1", "note": "(stereo unspecified)", "values": [{"measurement": "outcome", "setting": "[1]", "value": "inactive"}, {"measurement": "max response", "setting": "[2]", "value": 6.52, "unit": "%"}]}
{"smiles": "C=CCN1CC[C@]23CCCCC2[C@H]1Cc1ccc(O)cc13", "note": "(stereo partly specified)", "values": [{"measurement": "outcome", "setting": "[1]", "value": "inactive"}]}
{"smiles": "CC(C)Oc1cccnc1N(C)C1CCN(Cc2ccccc2)CC1", "values": [{"measurement": "outcome", "setting": "[1]", "value": "inactive"}, {"measurement": "max response", "setting": "[2]", "value": -6.11, "unit": "%"}]}
{"smiles": "C[C@]12CCC3C(CC[C@H]4C[C@H](O)CC[C@]34C)C1CC[C@@H]2C(=O)CO", "note": "(stereo partly specified)", "values": [{"measurement": "outcome", "setting": "[1]", "value": "inactive"}, {"measurement": "max response", "setting": "[2]", "value": 12.3, "unit": "%"}]}
{"smiles": "CCCCc1ccc(C(=O)O)nc1", "values": [{"measurement": "outcome", "setting": "[1]", "value": "inactive"}, {"measurement": "max response", "setting": "[2]", "value": "4.22% and 15%"}]}
